Among the data in PubChem BioAssay are z-score and composite z-score values, retold here.

The source made the active and inactive calls.

A short description of assay [1]: optical density shifts of acrAB sulA E. coli – strain DRC41, OD650, 48 h, E. coli filamentation inducer project, primary screen (AID 1152).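 Further: E. coli MC1000 strain DRC41 lacking acrAB efflux pump and sulA.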 The following applies: higher = more signal, called active from +8 up or from −8 down.
Assay [2] in a line: probe aLefty1 binding on compound microarray – biochemical, small-molecule microarray, 635/667 nm fluorescence, primary screen (AID 1153).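 Further: score merges spot fluorescence with signal-to-noise ratio from the scanned slide images.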 Conditions: higher = more signal.
Assay [3] can be described thus: plasmodial surface anion channel blockers, osmotic lysis – cell-based, P. falciparum Indochina, OD700, 1 h, primary screen (AID 1154). Conditions: P. falciparum Indochina infected RBC osmotic lysis, higher = more signal, called active from +8 up or from −8 down.
Assay [4] in a line: plasmodial surface anion channel blockers, osmotic lysis – cell-based, P. falciparum Indochina, OD700, 2 h, primary screen (AID 1155).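 Further: lysis reports solute entry through the parasite surface anion channel PSAC.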 The following applies: P. falciparum Indochina infected erythrocytes, higher = more signal, called active from +8 up or from −8 down.
A short description of assay [5]: changes in parasitized red cell lysis, either direction – P. falciparum Indochina, OD700, 3 h, PSAC antagonist project, primary screen (AID 1156). Conditions: P. falciparum-infected erythrocytes, osmotic lysis, higher = more signal, called active from +8 up or from −8 down.
Assay [6] in a line: plasmodial surface anion channel blockers, osmotic lysis – cell-based, P. falciparum Indochina, OD700, 18 h, primary screen (AID 1157). Conditions: P. falciparum Indochina infected erythrocytes, osmotic lysis OD700, 18 h; higher = more signal, called active from +8 up or from −8 down.
A short description of assay [7]: S6 kinase pathway phospho-S6 level changes – cell-based, A549, cytoblot, luminescence, serum-stimulated, primary screen (AID 1158).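 Further: serum-stimulated A549 lung adenocarcinoma cells; signal is phosphorylated S6 detected by cytoblot immunostaining with HRP secondary.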 Conditions: 5 h, higher = more signal.
For assay [8], the target named is NADPH oxidase 2 (Homo sapiens) (UniProt P04839). Briefly: compounds shifting NOX2 Amplex Red fluorescence – cell-based, HEK293-NOX2, PMA-stimulated, NOX inhibitor project, primary screen (AID 1159). Further: test concentration not given here. The following applies: 45 min, higher = more signal, called active from +8 up or from −8 down.
The target of assay [9] is NADPH oxidase 4 (Homo sapiens) (UniProt Q9NPH5). In words: compounds shifting NOX4 Amplex Red fluorescence – cell-based, HEK293-NOX4, tetracycline-induced, NOX inhibitor project, primary screen (AID 1160). Conditions: HEK293-NOX4, Amplex Red H2O2 fluorescence, 45 min; higher = more signal, called active from +8 up or from −8 down.
The target in assay [10] is NADPH oxidase 5 (Homo sapiens) (UniProt Q96PH1). In words: compounds shifting NOX5 Amplex Red fluorescence – cell-based, HEK293-NOX5, NOX inhibitor project, primary screen (AID 1161). The following applies: HEK293-NOX5, ionomycin, 45 min, higher = more signal.
Assay [11] is described as follows: compound effects on lung adenocarcinoma cell viability – A549, calcein-AM fluorescence, 48 h, basal, profiling panel (AID 1162). Further: test concentration not given here. Conditions: higher = more signal.
A short description of assay [12]: compound effects on differentiated 3T3-L1 adipocyte viability – cell-based, 3T3-L1 adipocytes, calcein-AM fluorescence, 48 h, basal, profiling panel (AID 1163). Further: test concentration not given here. Conditions: 3T3-L1 adipocytes viability, higher = more signal.
A short description of assay [13]: compound effects on hepatocellular carcinoma cell viability – HepG2, calcein-AM fluorescence, 48 h, basal, profiling panel (AID 1164). Further: test concentration not given here. Conditions: higher = more signal.
A short description of assay [14]: compound effects on multiple myeloma cell viability – MM1S, calcein-AM fluorescence, 48 h, basal, profiling panel (AID 1165).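 Further: viability of MM1S multiple myeloma cells under basal unstimulated conditions; test concentration not given here.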 The following applies: higher = more signal.
Assay [15] is described as follows: calcein-AM signal in unstimulated myeloma cells – cell-based, calcein-AM fluorescence, 48 h, PK04 Diversity Set, profiling panel (AID 1166).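 Further: cells grown under basal conditions without added stimulus; test concentration not given here.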 Conditions: RPMI8226 myeloma viability, higher = more signal.
Assay [16] can be described thus: JC-1 mitochondrial signal, unstimulated HepG2 cells – cell-based, JC-1 fluorescence, 24 h, 100 nL compound, profiling panel (AID 1167). Further: test concentration not given here. The following applies: HepG2 mitochondrial potential, higher = more signal.
A short description of assay [17]: JC-1 mitochondrial signal, unstimulated adipocytes – cell-based, JC-1 fluorescence, 3T3-L1 adipocytes, 24 h, 100 nL compound, profiling panel (AID 1168). Further: test concentration not given here. The following applies: JC-1 mitochondrial fluorescence, higher = more signal, called active from +8 up or from −8 down.
Assay [18] in a line: JC-1 mitochondrial signal, unstimulated myeloma cells – cell-based, JC-1 fluorescence, RPMI8226, 24 h, 100 nL compound, profiling panel (AID 1169). Further: test concentration not given here. The following applies: JC-1 mitochondrial potential fluorescence, higher = more signal.
Assay [19] in a line: JC-1 mitochondrial signal, unstimulated MM1S myeloma – cell-based, JC-1 fluorescence, 24 h, 100 nL compound, profiling panel (AID 1170). Further: test concentration not given here. The following applies: MM1S mitochondrial potential, higher = more signal.
Assay [20] in a line: resazurin metabolic signal in A549 cells – cell-based, resazurin fluorescence, 24 h, PK04 Diversity Set, profiling panel (AID 1171). Further: test concentration not given here. Conditions: A549 viability, higher = more signal, called active from +8 up or from −8 down.

NADPH oxidase 5 (Homo sapiens), sequence (Q96PH1 whole entry, looked up): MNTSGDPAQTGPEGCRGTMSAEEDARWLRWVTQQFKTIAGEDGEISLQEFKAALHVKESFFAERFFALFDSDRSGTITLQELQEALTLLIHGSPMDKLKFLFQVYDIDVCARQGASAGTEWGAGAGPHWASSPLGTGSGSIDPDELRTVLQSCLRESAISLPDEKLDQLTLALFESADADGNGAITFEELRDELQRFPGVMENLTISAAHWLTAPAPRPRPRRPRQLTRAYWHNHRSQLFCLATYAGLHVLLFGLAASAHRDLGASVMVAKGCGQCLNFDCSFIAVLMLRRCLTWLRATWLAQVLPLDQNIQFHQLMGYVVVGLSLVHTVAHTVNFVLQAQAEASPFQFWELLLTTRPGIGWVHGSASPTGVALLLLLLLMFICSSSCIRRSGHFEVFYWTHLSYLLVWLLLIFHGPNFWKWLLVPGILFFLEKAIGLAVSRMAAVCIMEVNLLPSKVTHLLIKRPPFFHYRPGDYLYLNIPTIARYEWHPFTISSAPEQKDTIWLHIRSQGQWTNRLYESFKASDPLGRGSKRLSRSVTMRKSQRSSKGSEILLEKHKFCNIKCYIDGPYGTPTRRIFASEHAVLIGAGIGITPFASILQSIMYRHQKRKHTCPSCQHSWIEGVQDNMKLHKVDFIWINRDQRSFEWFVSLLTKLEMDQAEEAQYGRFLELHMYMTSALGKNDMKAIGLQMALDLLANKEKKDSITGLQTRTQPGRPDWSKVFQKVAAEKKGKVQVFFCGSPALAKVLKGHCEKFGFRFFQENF
NADPH oxidase 4 (Homo sapiens), sequence (Q9NPH5 whole entry, looked up): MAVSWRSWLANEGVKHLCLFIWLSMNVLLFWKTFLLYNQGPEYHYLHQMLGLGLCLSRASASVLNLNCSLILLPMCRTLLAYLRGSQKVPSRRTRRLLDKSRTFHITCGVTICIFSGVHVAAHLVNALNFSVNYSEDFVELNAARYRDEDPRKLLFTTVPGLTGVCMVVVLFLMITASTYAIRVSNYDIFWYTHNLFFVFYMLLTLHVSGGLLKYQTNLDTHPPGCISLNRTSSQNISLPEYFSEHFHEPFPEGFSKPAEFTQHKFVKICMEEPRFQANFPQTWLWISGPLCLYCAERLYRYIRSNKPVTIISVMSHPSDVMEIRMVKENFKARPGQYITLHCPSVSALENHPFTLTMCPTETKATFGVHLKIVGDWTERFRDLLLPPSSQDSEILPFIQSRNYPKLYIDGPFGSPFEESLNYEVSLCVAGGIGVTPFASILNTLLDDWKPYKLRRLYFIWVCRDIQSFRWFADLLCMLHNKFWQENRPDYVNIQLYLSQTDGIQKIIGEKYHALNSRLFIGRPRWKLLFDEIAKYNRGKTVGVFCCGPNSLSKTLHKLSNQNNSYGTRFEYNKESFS
NADPH oxidase 2 (Homo sapiens), sequence (P04839 whole entry, looked up): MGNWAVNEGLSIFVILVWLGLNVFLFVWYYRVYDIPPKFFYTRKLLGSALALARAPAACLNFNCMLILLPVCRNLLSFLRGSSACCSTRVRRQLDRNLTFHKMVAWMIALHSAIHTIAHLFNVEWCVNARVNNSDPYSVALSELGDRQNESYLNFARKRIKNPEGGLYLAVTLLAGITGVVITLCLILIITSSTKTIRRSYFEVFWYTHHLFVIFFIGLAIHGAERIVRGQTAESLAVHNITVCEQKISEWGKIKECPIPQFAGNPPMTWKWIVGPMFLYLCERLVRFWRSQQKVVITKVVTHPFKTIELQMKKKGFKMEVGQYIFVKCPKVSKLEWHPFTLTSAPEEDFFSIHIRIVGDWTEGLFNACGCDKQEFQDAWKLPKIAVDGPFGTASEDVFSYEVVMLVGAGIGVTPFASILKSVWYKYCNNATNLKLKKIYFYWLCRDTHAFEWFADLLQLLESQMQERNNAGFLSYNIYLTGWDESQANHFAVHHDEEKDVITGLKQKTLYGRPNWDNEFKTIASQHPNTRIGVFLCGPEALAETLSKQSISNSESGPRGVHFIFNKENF

For `C=C(/C(=C/C[C@@H](OC(=O)c1ccncc1)c1ccccc1OCCO)c1cc(C(=O)OC)ccc1OC)C(C)C`, the z-score in assay [1] is 0.548 (inactive); in [3] it was 23.6 (active); in assay [4] it was 7.36 (inactive); in assay [5] it was 4.04 (inactive); in assay [6], 1.44 (inactive); in [7] it was 1.12. For the same compound, the z-score is -0.295 (inactive) in assay [8]; -1.04 (inactive) in assay [9]; -1.63 in assay [10]; 1.36 in assay [11]; 0.38 in assay [12]; 0.92 in assay [13]. The z-score was -3.25 in assay [14]; -2.11 in assay [15]; 2.74 in [16]; -0.158 (inactive) in assay [17]; 0.00511 in assay [18]; -1.71 in assay [19]. Besides, the z-score in assay [20] is -0.108 (inactive). In addition, the composite z-score in assay [2] is -0.204.
On to `COCCOC(=O)N1C(=O)[C@@]2(c3cc(C#CC4=CCCCC4)ccc31)[C@H](c1ccccc1OCCO)N1[C@H](c3ccccc3)[C@H](c3ccccc3)OC(=O)[C@H]1[C@@H]2C(=O)N1CCc2cc(OC)c(OC)cc2C1`, for which the z-score in assay [1] is -0.26 (inactive); in [3], 2.7 (inactive); in assay [4], 1.85 (inactive); in assay [5], 0.578 (inactive); in assay [6], 1.02 (inactive); in assay [7], 0.128. The z-score in assay [8] is 1.41 (inactive); in assay [9], 0.739 (inactive); in [10], 1.53; in assay [11] it was 0.697; in [12] it was 0.186; in assay [13] it was 1.34. Moreover, the z-score is 0.235 in assay [14]; -2.05 in [15]; 0.767 in assay [16]; 3.23 (inactive) in assay [17]; -1.06 in assay [18]; -1.32 in assay [19]. Moreover, the z-score in assay [20] is -0.926 (inactive). This compound had a composite z-score in assay [2] of -0.715.
On to `CCCC=C(CCC)[C@@H](NP(=O)(c1ccccc1)c1ccccc1)c1ccc(C(F)(F)F)cc1`, for which the z-score in assay [1] was -1.5 (inactive); in [3], -0.56 (inactive); in assay [4], -0.647 (inactive); in assay [5] it was -0.309 (inactive); in assay [6], -1.24 (inactive); in assay [7], 0.828. For the same compound, the z-score is 0.147 (inactive) in [8]; 1.46 (inactive) in assay [9]; 1.81 in [10]; -0.779 in [11]; -0.531 in [12]; -0.365 in [13]. Besides, the z-score in assay [14] is 0.463; in assay [15], 0.218; in assay [16] it was -0.497; in assay [17], -1.53 (inactive); in assay [18] it was 0.72; in assay [19] it was -0.379. Besides, the z-score in assay [20] is 0.472 (inactive). This compound registered a composite z-score in [2] of -0.485.
On to `COc1ccc([Si](C)(C)[C@@H]2[C@@H](CCO)O[C@]3(C(=O)N(Cc4cccc(N5C(=O)c6ccccc6Oc6ccccc65)c4)c4ccccc43)[C@H]2C)cc1`, for which the z-score in [1] was 0.705 (inactive); in assay [3] it was 2.72 (inactive); in [4], 3.13 (inactive); in [5] it was 0.207 (inactive); in assay [6] it was 1.77 (inactive); in assay [7] it was 0.243. Also, the z-score was 0.423 (inactive) in assay [8]; 0.543 (inactive) in assay [9]; 1.98 in [10]; -0.799 in assay [11]; -0.472 in assay [12]; -3.38 in [13]. Further, the z-score in [14] was -1.89; in assay [15] it was -4.32; in [16], -0.192; in assay [17], 0.614 (inactive); in assay [18], -0.954; in assay [19] it was -1.82. Besides, the z-score in [20] is -1.82 (inactive). Also, the composite z-score in assay [2] was determined as 0.0355.
With `O=C1C[C@]2(c3ccc([N+](=O)[O-])cc3)C(=O)N(Cc3ccccc3)c3cc(CO)ccc3[C@H]2N1CC12CC3CC(CC(C3)C1)C2`, the z-score is -0.06 (inactive) in assay [1]; 0.556 (inactive) in assay [3]; 0.37 (inactive) in assay [4]; -0.401 (inactive) in assay [5]; 0.23 (inactive) in assay [6]; -0.218 in [7]. In addition, the z-score was 0.135 (inactive) in assay [8]; 0.256 (inactive) in assay [9]; 0.664 in [10]; 0.376 in assay [11]; -1.02 in assay [12]; 1.51 in assay [13]. Further, the z-score is 0.397 in assay [14]; 0.329 in assay [15]; -0.821 in [16]; 0.286 (inactive) in assay [17]; 0.589 in [18]; -1.02 in assay [19]. Besides, the z-score in assay [20] is -0.849 (inactive). The compound further returned a composite z-score in [2] of -0.678.
As to `C=C(COC)/C(=C/C[C@@H](OC(=O)c1ccncc1)c1cccc(OCCO)c1)c1cnc2ccccc2c1`, the z-score was -0.0626 (inactive) in [1]; 18.8 (active) in assay [3]; 6.49 (inactive) in assay [4]; -1.32 (inactive) in assay [5]; 1.29 (inactive) in assay [6]; 0.507 in [7]. For the same compound, the z-score is -1.47 (inactive) in assay [8]; -0.256 (inactive) in assay [9]; -3.1 in [10]; 0.0954 in [11]; 0.542 in [12]; -1.03 in assay [13]. The z-score in assay [14] is -2.17; in assay [15], -0.307; in assay [16], 0.862; in assay [17] it was -1.76 (inactive); in assay [18], 0.187; in assay [19] it was 0.276. Moreover, the z-score in assay [20] is -0.634 (inactive). The composite z-score in [2] worked out at 0.664.
Turning to `CN(C)C(=O)[C@]1(CCC(=O)OC(C)(C)C)N=C(c2ccc(OCCCO)cc2)O[C@@H]1c1ccccc1`, the z-score was 0.94 (inactive) in assay [1]; 22.5 (active) in assay [3]; 6.32 (inactive) in assay [4]; -0.0962 (inactive) in [5]; 0.84 (inactive) in assay [6]; -0.408 in assay [7]. In addition, the z-score in [8] is 1.24 (inactive); in [9], 0.419 (inactive); in assay [10], -0.229; in assay [11] it was 1.13; in assay [12] it was -0.0645; in assay [13], 0.41. In addition, the z-score in assay [14] was 0.387; in assay [15] it was -0.014; in assay [16], 0.101; in assay [17], 0.756 (inactive); in assay [18] it was -0.368; in assay [19] it was 0.211. For the same compound, the z-score in assay [20] is 0.534 (inactive). In addition, in [2], the composite z-score amounted to 0.217.
Regarding `O=C(O)[C@H](Cc1ccccc1)n1cc(-c2ccccn2)nn1`, the z-score was -0.267 (inactive) in [1]; -0.258 (inactive) in assay [3]; -0.431 (inactive) in assay [4]; -0.906 (inactive) in assay [5]; -0.0561 (inactive) in assay [6]; -0.428 in [7]. The z-score in assay [8] is -1.61 (inactive); in assay [9], -0.653 (inactive); in [10] it was -1.24; in assay [11], -0.529; in [12], 0.039; in [13] it was -0.129. Further, the z-score is 0.228 in [14]; -0.608 in assay [15]; 0.237 in assay [16]; 1.56 (inactive) in assay [17]; -0.166 in [18]; -0.263 in assay [19]. Moreover, the z-score in [20] is 0.507 (inactive). The compound further came in with a composite z-score in assay [2] of -0.0969.
As to `CCC[C@@H]1C[C@@]1(CCC)[C@@H](NP(=O)(c1ccccc1)c1ccccc1)c1ccc(Cl)cc1`, the z-score is -2.39 (inactive) in assay [1]; 0.887 (inactive) in [3]; 0.0991 (inactive) in assay [4]; 0.278 (inactive) in assay [5]; 0.323 (inactive) in [6]; 0.0038 in assay [7]. Moreover, the z-score is -0.769 (inactive) in assay [8]; -1.97 (inactive) in [9]; 0.429 in [10]; -1.19 in assay [11]; -1.03 in [12]; -1.99 in assay [13]. In addition, the z-score is -1.45 in [14]; -2.28 in assay [15]; -4.09 in assay [16]; -0.876 (inactive) in assay [17]; -0.618 in [18]; -1.81 in assay [19]. Further, the z-score in [20] is 0.419 (inactive). In assay [2], this compound yielded a composite z-score of 0.0315.
